# Reference: PubChem BioAssay (NCI)
# Values joined by “and” are separate entries in the source; they are usually repeats but may differ in a detail not shown here. Equal entries are not always repeated. The panel holds about 83,000 compounds, 20% with a hit somewhere; the sample as a whole holds those more often.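 Growth was measured after 48 h exposure to one concentration of compound in 96-well plates. Values under 10 count as active.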 Active and inactive are the calls of the source.
# Test system: MDA-MB-468 breast
# Test: NCI-60 one-dose screen, 48 h (100 = growth as untreated, 0 = no growth, -100 = all killed)
# Details: 10 µM unless noted
row,SMILES,growth
1,O=C(NNc1nc2cc(F)ccc2n2cccc12)c1ccncn1,-15.2% (active)
2,CCOC(=O)c1coc(C(=O)OCC)c1C(=O)OCC,107% (inactive)
3,O=C(CSc1nccc(Nc2ccc(S(=O)(=O)Nc3nccs3)cc2)n1)c1ccc(F)cc1,98.6% (inactive)
4,COc1ccc(-c2nn(-c3cccc(NC(=O)c4ccc(Cl)c(Cl)c4)c3)cc2-c2ccncc2)cc1Cl,73.3% (inactive)
5,CCCc1cccc(CCC)c1NC(=O)Nc1cc(Cl)cc(Cl)c1,98.8% (inactive)
6,CCC(C(=O)[C@@H](C)[C@@H](O)[C@H](C)[C@@H]1O[C@@H]([C@@H](CC)C(=O)ONC(=O)c2ccccc2)CC[C@@H]1C)[C@H]1O[C@]2(C=CC(=O)[C@]3(CC[C@@](C)([C@H]4CC[C@](O)(CC)[C@H](C)O4)O3)O2)[C@H](C)C[C@@H]1C (some centres undefined),-33.2% (active)
7,NC1=NN(O)C2=CC([N+](=O)[O-])C=CC2=N1 (centres undefined),107% (inactive)
8,Cc1cc(-c2cc(OC(=O)c3ccccc3)ccc2Cl)cc2nnc(Nc3ccc(OCCN4CCCC4)cc3)nc12,84.3% (inactive)
9,COc1cc(/C=C/c2cc(/C=C/c3ccc(O)c(OC)c3)nc(N)n2)ccc1O,-35% (active)
10,CCN1C(=O)/C(=C/C(=O)OC)S/C1=N\NC(=O)c1cc2ccc1/C=C\c1ccc(cc1)/C=C\2,87.3% (inactive)
11,S=P(N1CC1)(N1CC1)N1CC1,106% (inactive) and 67.8% (inactive)
12,Cc1c(C(C)(C)C)cc(C(C)(C)C)c2c1CN(C)CO2,122% (inactive)
13,Nc1nc(Nc2ccccc2SSc2ccccc2Nc2nc(N)nc(-c3cccc(Br)c3)n2)nc(-c2cccc(Br)c2)n1,95.4% (inactive)
14,Cc1ccc(-c2nc([P+](c3ccccc3)(c3ccccc3)c3ccccc3)c(N3C[C@H]4C[C@H](C3)c3cccc(=O)n3C4)o2)cc1,-9.01% (active)
15,O=S(=O)(Nc1ccc(Cl)cc1Cl)c1ccc(-c2cnc(C3CC3)o2)cc1,-34.2% (active)
16,Cc1cn(-c2cc(C(=O)Nc3cccc(-n4ccc5c(NC(=O)c6ccccc6)nccc54)c3)cc(C(F)(F)F)c2)cn1,-9.97% (active)
17,CNC(=O)c1cc(Oc2cccc3nc(Nc4ccc(Oc5ccccc5)cc4)ccc23)ccn1,63.7% (inactive)
18,COC(=O)c1c2c(c(C)[n+]([O-])c1C)C(=O)C=C(NCc1cccc(OC)c1)C2=O,-67.8% (active)
19,O=C1c2ccccc2-c2c1c1ccncc1c(=O)n2CCCn1ccnc1,28% (inactive)
20,COc1ccc(C2=NC(=O)NC2c2ccc(OC)cc2)cc1 (centres undefined),43.9% (inactive)
21,Cc1ccc(C(=O)NN2C(=O)CSC2c2cccc([N+](=O)[O-])c2)cn1 (centres undefined),105% (inactive)
22,CC(=O)c1sc(-c2ccc(F)cc2)cc1O,111% (inactive)
23,Cc1nn(-c2ccc(Br)cc2)c2nc(CCl)[nH]c(=O)c12,94% (inactive)
24,Cc1ccc(-n2nc3n(/c2=N\C(=O)NS(=O)(=O)c2ccc(C)cc2)CCN3C2=NCCN2)cc1,114% (inactive)
